# Source: PubChem BioAssay (Tox21)
# Values joined by “and” are separate entries in the source; they are usually repeats but may differ in a detail not shown here. Identical values can stand only once. Results filed as inconclusive are left out. Entries that show only a call come without a potency. Active and inactive are the calls of the source. Unless noted, calls come from the whole dose curve; as a rule, active = well fitted curve in the direction sought with a large enough effect in the repeat runs; inconclusive = weak or mixed curves; inactive = no such curve, though single readings can be large; an effect the other way counts as inactive or inconclusive.
# Experiments:
# [1] = qHTS assay for identifying genotoxic compounds that show differential cytotoxicity against isogenic chicken DT40 cell lines with known DNA damage response pathways - wild type cell line (AID 743012); note: nearly all actives have a fitted effect of over 60% in size; note: potency is the fitted concentration of half-maximal effect
# Method in brief: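 Quantitative HTS on parental DT40 cells: 40 h compound treatment at 37 C/5% CO2, with viability then determined by CellTiter-Glo luminescence. Values serve as the DNA repair-proficient reference for differential cytotoxicity.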
# [2] = qHTS assay for identifying genotoxic compounds that show differential cytotoxicity against isogenic chicken DT40 cell lines with known DNA damage response pathways - Rev3 mutant cell line (AID 743014); note: nearly all actives have a fitted effect of over 55% in size; note: potency is the fitted concentration of half-maximal effect
# [3] = qHTS assay for identifying genotoxic compounds that show differential cytotoxicity against isogenic chicken DT40 cell lines with known DNA damage response pathways - Rad54/Ku70 mutant cell line (AID 743015); note: nearly all actives have a fitted effect of over 60% in size; note: potency is the fitted concentration of half-maximal effect
# [4] = qHTS assay to identify small molecule antagonists of the androgen receptor (AR) signaling pathway - cell viability counter screen (AID 743033; note: nearly all actives have a fitted effect of over 45% in size)
# [5] = qHTS assay to identify small molecule antagonists of the androgen receptor (AR) signaling pathway using the MDA cell line - cell viability counter screen (AID 743041; note: nearly all actives have a fitted effect of over 45% in size; note: potency is the fitted concentration of half-maximal effect)
# Method in brief: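 Viability counter screen run alongside the AR antagonist reporter: cells seeded 5 h before compound, R1881 added, 16 h incubation at 37C without CO2, fluorescent CellTiter-Fluor signal quantified.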
# [6] = target: Androgen receptor (Homo sapiens) (UniProt P10275); test: qHTS assay to identify small molecule agonists of the androgen receptor (AR) signaling pathway (AID 743036; active = well fitted activation curve with a large enough effect in the signal ratio in the repeat runs, with a control signal flat, not every such curve was filed as active; the % refers to the signal ratio; note: potency is the fitted concentration of half-maximal effect)
# Method in brief: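 AR-UAS-bla HEK293 cells, plated 4 h before dosing, were treated with compound for 16 h at 37C. beta-Lactamase reporter read after 2 h with LiveBLAzer B/G FRET substrate at room temperature.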
# [7] = target: Androgen receptor (Homo sapiens) (UniProt P10275); test: qHTS assay to identify small molecule agonists of the androgen receptor (AR) signaling pathway using the MDA cell line (AID 743040; note: nearly all actives have a fitted effect of over 20% in size; note: potency is the fitted concentration of half-maximal effect)
# Method in brief: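 Luminescence from ONE-Glo, read after 30 min at room temperature, reflects MMTV-driven luciferase in MDA-kb2 cells (AR- and GR-responsive). Treatment lasted 16 h at 37C, 0% CO2.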
# [8] = target: Androgen receptor (Homo sapiens) (UniProt P10275); test: qHTS assay to identify small molecule antagonists of the androgen receptor (AR) signaling pathway using the MDA cell line (AID 743042; note: nearly all actives have a fitted effect of over 55% in size; note: potency is the fitted concentration of half-maximal effect)
# Method in brief: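 MDA-kb2 cells (human breast carcinoma, stably carrying an MMTV-luciferase reporter responsive to AR and GR) were plated at 3,000 cells/well and preincubated 5 hr at 37C, then given compound plus R1881 agonist for 16 h. ONE-Glo luminescence was read.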
# [9] = target: Androgen receptor (Homo sapiens) (UniProt P10275); test: qHTS assay to identify small molecule antagonists of the androgen receptor (AR) signaling pathway (AID 743035; active = well fitted inhibition curve with a large enough effect in the signal ratio in the repeat runs, not every such curve was filed as active; the % refers to the signal ratio)
# Method in brief: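 Cell line: GeneBLAzer AR-UAS-bla GripTite (HEK293). Stimulus: R1881 added after compound. Exposure: 16 h, 37C, 5% CO2. Readout: LiveBLAzer B/G FRET fluorescence after 2 h at room temperature.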
# Chain of Androgen receptor (Homo sapiens) (P10275 whole entry, looked up): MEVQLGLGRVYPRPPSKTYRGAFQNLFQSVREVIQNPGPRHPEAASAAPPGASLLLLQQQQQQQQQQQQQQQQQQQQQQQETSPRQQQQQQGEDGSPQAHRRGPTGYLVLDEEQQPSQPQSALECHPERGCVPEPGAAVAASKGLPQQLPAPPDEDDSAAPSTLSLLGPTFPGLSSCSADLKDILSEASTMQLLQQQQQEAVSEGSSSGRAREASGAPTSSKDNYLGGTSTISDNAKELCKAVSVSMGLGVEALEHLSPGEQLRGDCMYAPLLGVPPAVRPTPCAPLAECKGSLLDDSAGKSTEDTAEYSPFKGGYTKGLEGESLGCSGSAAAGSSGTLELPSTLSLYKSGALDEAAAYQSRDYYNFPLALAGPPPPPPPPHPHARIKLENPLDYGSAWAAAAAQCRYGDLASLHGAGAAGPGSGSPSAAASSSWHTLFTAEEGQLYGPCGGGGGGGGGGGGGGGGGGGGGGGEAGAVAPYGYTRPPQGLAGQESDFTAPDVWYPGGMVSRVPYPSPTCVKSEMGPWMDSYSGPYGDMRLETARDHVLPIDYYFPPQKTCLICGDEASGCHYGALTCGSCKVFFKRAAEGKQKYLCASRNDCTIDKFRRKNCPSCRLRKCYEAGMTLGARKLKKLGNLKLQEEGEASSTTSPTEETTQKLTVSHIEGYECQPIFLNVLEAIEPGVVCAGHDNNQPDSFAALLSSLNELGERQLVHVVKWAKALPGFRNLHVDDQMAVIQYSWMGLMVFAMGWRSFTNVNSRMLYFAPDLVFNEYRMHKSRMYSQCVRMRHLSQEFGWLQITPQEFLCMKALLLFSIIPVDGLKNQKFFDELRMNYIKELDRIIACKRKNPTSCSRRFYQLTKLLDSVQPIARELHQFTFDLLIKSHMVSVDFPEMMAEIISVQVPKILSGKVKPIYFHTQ
compound,measurement,setting,value
O=C(O)c1cccc(O)c1,Potency,[1],inactive
same,Potency,[2],inactive
same,Potency,[3],inactive
same,Potency,[4],inactive
same,Potency,[5],inactive
CCC(C(=O)OCCOCCN(CC)CC)c1ccccc1 (stereo unspecified),Potency,[2],10.6 µM (active)
same,Potency,[3],21.1 µM (active)
same,Potency,[4],inactive
same,Potency,[5],inactive
CCCCCCCCCCCC[N+](C)(C)CC(=O)[O-],Potency,[1],27.3 µM (active)
same,Potency,[2],27.3 µM (active)
same,Potency,[3],61.1 µM (active)
same,Potency,[5],inactive
NC(=O)Nc1ccc(Cl)cc1,Potency,[2],inactive
same,Potency,[3],inactive
same,Potency,[4],inactive
same,Potency,[5],inactive
CCC(Cc1ccccc1)(C(=O)c1ccc(N2CCOCC2)cc1)N(C)C (stereo unspecified),Potency,[1],7.7 µM (active)
same,Potency,[2],4.33 µM (active)
same,Potency,[3],9.69 µM (active)
same,Potency,[5],inactive
CCOC(=N)CC(=O)OCC,Potency,[1],inactive
same,Potency,[3],inactive
same,Potency,[4],inactive
same,Potency,[5],inactive
CCCOC(=O)c1ccc(N)cc1,Potency,[1],inactive
same,Potency,[3],23.7 µM (active)
same,Potency,[4],inactive
same,Potency,[6],inactive
same,Potency,[7],inactive
same,Potency,[5],inactive
same,Potency,[8],inactive
CO[Si](C)(OC)OC,Potency,[1],inactive
same,Potency,[2],inactive
same,Potency,[3],inactive
same,Potency,[4],inactive
same,Potency,[5],inactive
CC1=C(/C=C/C(C)=C\C=C\C(C)=C\C(=O)O)C(C)(C)CCC1,Potency,[1],34.4 µM (active)
same,Potency,[4],inactive
same,Potency,[5],inactive
Cc1cc2nc3ccc(=[N+](C)C)cc-3sc2cc1N,Potency,[1],0.596 µM (active)
same,Potency,[2],2.11 µM (active)
same,Potency,[3],0.596 µM (active)
same,Potency,[7],inactive
same,Potency,[5],8.41 µM (active)
same,Potency,[8],4.22 µM (active)
O=C(Nc1ccccc1)Nc1ccccc1,Potency,[2],48.8 µM (active)
same,Potency,[5],inactive
COc1cc2[nH]c(=O)[nH]c(=O)c2cc1OC,Potency,[1],inactive
same,Potency,[2],inactive
same,Potency,[3],inactive
same,Potency,[5],inactive
COCc1c(C(C)C)nc(C(C)C)c(/C=C/[C@@H](O)C[C@@H](O)CC(=O)O)c1-c1ccc(F)cc1,Potency,[1],0.075 µM (active)
same,Potency,[2],0.0133 µM (active)
same,Potency,[3],0.298 µM (active)
same,Potency,[7],13.3 µM (active)
same,Potency,[5],inactive
same,Potency,[8],inactive
CO[C@@]12[C@H](COC(N)=O)C3=C(C(=O)C(C)=C(N)C3=O)N1C[C@@H]1N[C@@H]12,Potency,[4],inactive
CCOC(=O)/C=C/C(=O)O,Potency,[1],inactive
same,Potency,[4],inactive
same,Potency,[9],inactive
same,Potency,[6],inactive
same,Potency,[7],inactive
same,Potency,[5],inactive
same,Potency,[8],inactive
O=C(CCCCCCCCC#CI)Oc1ccccc1,Potency,[1],inactive
same,Potency,[2],inactive
same,Potency,[4],inactive
same,Potency,[9],inactive
same,Potency,[6],inactive
same,Potency,[7],inactive
same,Potency,[5],inactive
same,Potency,[8],inactive
COC(=O)Nc1nc2ccc(C(=O)c3cccs3)cc2[nH]1,Potency,[1],0.15 µM (active)
same,Potency,[2],0.211 µM (active)
same,Potency,[3],0.237 µM (active)
same,Potency,[5],inactive
O=C(O)c1cccnc1C(=O)O,Potency,[1],inactive
same,Potency,[2],inactive
same,Potency,[3],inactive
same,Potency,[4],inactive
same,Potency,[5],inactive
O=C(CCCCCCC(=O)Nc1ccccc1)NO,Potency,[1],1.06 µM (active)
same,Potency,[2],531 nM (active) and 841 nM (active)
same,Potency,[3],1.5 µM (active)
same,Potency,[5],inactive
CC1(C)O[C@@H]2C[C@H]3[C@@H]4CCC5=CC(=O)C=C[C@]5(C)[C@H]4[C@@H](O)C[C@]3(C)[C@]2(C(=O)CO)O1,Potency,[3],inactive
same,Potency,[4],inactive
NC(=O)Cn1c(=O)cc(CCN2CCN(c3nccc4sccc34)CC2)c2ccc(F)cc21,Potency,[1],27.3 µM (active)
same,Potency,[2],27.3 µM (active)
same,Potency,[3],24.3 µM (active)
same,Potency,[5],inactive
Cc1ccc(S(=O)(=O)NC2CCCCC2)cc1,Potency,[4],inactive
same,Potency,[5],inactive
O=C(C(=O)c1ccccc1)c1ccccc1,Potency,[2],inactive
same,Potency,[3],inactive
same,Potency,[4],inactive
CC(C)C(OC(=O)c1ccccc1)C(C)(C)COC(=O)c1ccccc1 (stereo unspecified),Potency,[1],21.7 µM (active)
same,Potency,[2],27.3 µM (active)
same,Potency,[3],24.3 µM (active)
same,Potency,[4],inactive
same,Potency,[5],inactive
CCOC(=O)[C@@H](C)Oc1ccc(Oc2nc3ccc(Cl)cc3o2)cc1,Potency,[1],68.6 µM (active)
same,Potency,[3],61.1 µM (active)
same,Potency,[4],inactive
same,Potency,[7],inactive
same,Potency,[5],inactive
same,Potency,[8],inactive
C[Si](NC1CCCCC1)(NC1CCCCC1)NC1CCCCC1,Potency,[2],61.1 µM (active)
CC(=O)OCC(=O)[C@H]1CC[C@H]2[C@@H]3CCC4=CC(=O)CC[C@]4(C)[C@H]3CC[C@]12C,Potency,[4],inactive
same,Potency,[9],inactive
same,Potency,[6],0.0301 µM (active)
same,Potency,[7],9.44 µM (active)
same,Potency,[8],inactive
CCOC(=O)c1ccccc1C,Potency,[2],61.1 µM (active)
same,Potency,[4],inactive
same,Potency,[5],inactive
O=C(c1ccc(O)cc1)c1ccc(Cl)cc1,Potency,[2],62.4 µM (active)
same,Potency,[3],55.6 µM (active)
same,Potency,[4],inactive
CSc1ccc(Oc2ccc(S(N)(=O)=O)cc2CN(C)C)cc1C,Potency,[1],24.3 µM (active)
same,Potency,[2],27.3 µM (active)
same,Potency,[3],61.1 µM (active)
same,Potency,[6],inactive
same,Potency,[7],inactive
